Laboratory results taken from PubChem BioAssay AID1159580 (chemical genetic matrix, 2015).
Screen size: about 5,500 compounds; about 2,000 (36%) were called active. Another 18% or so got no clear call; they are omitted. No stated cut-off is given here; in the data, active means normalized growth mostly below about 0.91 (no sharp cut-off); inconclusive means no clear call, values can overlap the other calls; inactive means mostly above about 0.92. The list shows a part of the results.

Test: chemical genetic growth profiling, strain panel (AID 1159580);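 further: tested at 20 µM; growth read once vehicle control cultures reached saturation at 30 °C; 1 = growth at the plate median or of vehicle wells; lower values mean less growth of the strain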
Details: S. cerevisiae deletion strains, growth OD
[1] = locus YDL101C, strain DUN1, hits give low values
[2] = locus YHR030C, strain SLT2, hits give low values

Measured: normalized growth

CCCCCCCCCCCCSc1nnc(N)s1
inactive: locus YAL013W, strain DEP1, hits give low values 1.01 | locus YBR229C, strain ROT2, hits give low values 0.994 | [1] 1.05 | locus YDR150W, strain NUM1, hits give low values 1.01 | locus YEL061C, strain CIN8, hits give low values 1 | locus YGR078C, strain PAC10, hits give low values 0.999 | locus YGR229C, strain SMI1, hits give low values 0.977 | [2] 0.964 | locus YHR087W, strain rtc3, hits give low values 1.02 | locus YJL187C, strain SWE1, hits give low values 0.995 | locus YJR043C, strain POL32, hits give low values 0.984 | locus YJR075W, strain HOC1, hits give low values 1.01 | locus YLR039C, strain RIC1, hits give low values 0.981 | locus YLR058C, strain SHM2 (second series), hits give low values 0.991 | locus YLR085C, strain ARP6, hits give low values 0.953 | locus YLR262C, strain YPT6, hits give low values 1 | locus YML094W, strain GIM5, hits give low values 1.12 | locus YMR219W, strain ESC1, hits give low values 0.996 | locus YMR263W, strain SAP30, hits give low values 0.968 | locus YMR307W, strain GAS1, hits give low values 0.933 | locus YNL153C, strain GIM3, hits give low values 1.02 | locus YNL298W, strain CLA4 (second series), hits give low values 0.976 | locus YNL322C, strain KRE1, hits give low values 0.983 | locus YNR030W, strain Alg12, hits give low values 1.02 | locus YPL055C, strain LGE1, hits give low values 1.02 | locus YPL241C, strain CIN2, hits give low values 0.978 | locus YPR135W, strain CTF4, hits give low values 1.21

CCCCCCCCCCCCSc1ncn[nH]1
active: locus YFR019W, strain FAB1, hits give low values 0.443 | locus YGR052W, strain FMP48, hits give low values 0.511 | [2] 0.135 | locus YHR079C, strain IRE1, hits give low values 0.254 | locus YHR082C, strain KSP1, hits give low values 0.209 | locus YHR205W, strain SCH9, hits give low values 0.294 | locus YJL095W, strain BCK1, hits give low values 0.279 | locus YJR066W, strain TOR1, hits give low values 0.297 | locus YLR113W, strain HOG1, hits give low values 0.479 | locus YLR133W, strain CKI1, hits give low values 0.566 | locus YLR403W, strain SFP1, hits give low values 0.447 | locus YNL020C, strain ARK1, hits give low values 0.523 | locus YNL183C, strain NPR1, hits give low values 0.444 | locus YNL307C, strain MCK1 (second series), hits give low values 0.478 | locus YOR231W, strain MKK1, hits give low values 0.439 | locus YPL031C, strain PHO85, hits give low values 0.542 | locus YPL153C, strain RAD53, hits give low values 0.556 | locus YPL204W, strain HRR25, hits give low values 0.556 | locus YPL256C, strain CLN2, hits give low values 0.318
inactive: locus YAR019C, strain CDC15, hits give low values 0.985 | locus YBL105C, strain PKC1, hits give low values 0.976 | locus YBR135W, strain CKS1, hits give low values 0.968 | locus YBR136W, strain MEC1, hits give low values 0.973 | locus YBR160W, strain CDC28, hits give low values 0.971 | locus YDL017W, strain CDC7, hits give low values 0.977 | locus YDL028C, strain MPS1, hits give low values 0.976 | [1] 0.975 | locus YDL108W, strain KIN28, hits give low values 0.969 | locus YDL132W, strain cdc53, hits give low values 0.976 | locus YDL214C, strain PRR2, hits give low values 0.735 | locus YDR052C, strain DBF4, hits give low values 0.975 | locus YDR054C, strain cdc34, hits give low values 0.98 | locus YDR226W, strain ADK1, hits give low values 0.968 | locus YDR477W, strain SNF1, hits give low values 0.734 | locus YER123W, strain YCK3, hits give low values 0.645 | locus YER133W, strain GLC7, hits give low values 0.88 | locus YFL009W, strain cdc4, hits give low values 0.971 | locus YFL029C, strain CAK1, hits give low values 0.981 | locus YFR003C, strain YPI1, hits give low values 0.977 | locus YFR028C, strain CDC14, hits give low values 0.977 | locus YGR040W, strain KSS1, hits give low values 0.817 | locus YGR092W, strain DBF2, hits give low values 0.595 | locus YIL147C, strain SLN1, hits give low values 0.978 | locus YJL128C, strain PBS2, hits give low values 0.939 | locus YJL157C, strain FAR1, hits give low values 0.728 | locus YJR016C, strain ILV3, hits give low values 0.975 | locus YJR066W, strain TOR1 (second series), hits give low values 0.738 | locus YKL048C, strain ELM1, hits give low values 0.821 | locus YKL067W, strain YNK1, hits give low values 0.85 | locus YKL193C, strain SDS22, hits give low values 0.976 | locus YKL203C, strain TOR2, hits give low values 0.731 | locus YML070W, strain DAK1, hits give low values 0.789 | locus YMR001C, strain CDC5, hits give low values 0.976 | locus YMR205C, strain PFK2 (second series), hits give low values 0.771 | locus YMR277W, strain FCP1, hits give low values 0.975 | locus YNL006W, strain LST8, hits give low values 0.986 | locus YNL161W, strain CBK1, hits give low values 0.981 | locus YNL207W, strain RIO2, hits give low values 0.978 | locus YNL222W, strain SSU72, hits give low values 0.972 | locus YOL078W, strain AVO1, hits give low values 0.973 | locus YOL136C, strain PFK27, hits give low values 0.723 | locus YOR061W, strain CKA2, hits give low values 0.84 | locus YOR119C, strain RIO1, hits give low values 0.655 | locus YOR329C, strain SCD5, hits give low values 0.984 | locus YPL209C, strain IPL1, hits give low values 0.982 | locus YPR025C, strain CCL1, hits give low values 0.972 | locus YPR106W, strain ISR1, hits give low values 0.991 | locus YPR111W, strain DBF20, hits give low values 0.973 | strain NNK1, hits give low values 0.983 | strain TSCII, hits give low values 0.975
